Experimental findings from PubChem BioAssay (EPA / NIEHS) are described below.

The structures appear in SMILES notation. Records with an inconclusive call do not appear. Calls of active or inactive are those of the source. How the source made its calls, unless noted: active means hit-call score of the fitted dose curve at least 0.9, where 1 is the maximum; inconclusive means response in the unintended direction; inactive means score below 0.9.

The subject of assay [1] is Sodium/Iodide Symporter (NIS), SLC5A5 (gene 6528). The assay can be described thus: CPHEA_Stoker_NIS_Inhibition_RAIU: CPHEA's Radioactive Iodide Uptake (RAIU) Assay for Sodium/Iodide Symporter (NIS) Inhibition, Stoker and Laws Labs (AID 2283841). The method, boiled down:
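Test chemicals, six concentrations from 0.001 to 100uM in 0.5% DMSO, were co-incubated with carrier-free 125I (final 329pM) on hNIS-HEK293T-EPA monolayers in pH 7.4 HEPES-buffered HBSS. Plates stood 2 hours at room temperature, then were washed cold and counted.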

Assay [2] can be described thus: CPHEA_Stoker_NIS_Cytotoxicity: Cytotoxicity Assessment for CPHEA's Radioactive Iodide Uptake (RAIU) Assay for Sodium/Iodide Symporter (NIS) Inhibition, Stoker and Laws Labs (AID 2283897).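 On AC50: active means loss of ATP signal versus DMSO meaning cytotoxicity.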 The method in brief: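 Viability in hNIS-HEK293T-EPA cells is scored as a drop in luciferase-detected ATP following 2-hour room-temperature exposure (0.001–100uM; triplicate wells, three cell passages), with DMSO as negative control.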

Assay [3] in a line: CEETOX_H295R_11DCORT_noMTC: CeeTox H295R High-throughput Steroidogenesis Assay for 11-Deoxycortisol (11DCORT), maximum tolerated concentration (MTC) filtered results only (AID 2283911; active means hit-call score of the fitted dose curve at least 0.9, where 1 is the maximum; inactive means score below 0.9). The conditions noted are these: actives raise or lower the signal. The method in brief: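 Steroidogenesis was stimulated in H295R cells with 10 uM forskolin for 48 h before a 48 h chemical exposure. Secreted 11-deoxycortisol was measured by tandem mass spectrometry and fitted bidirectionally against DMSO controls.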

A short description of assay [4]: CEETOX_H295R_OHPREG_noMTC: CeeTox H295R High-throughput Steroidogenesis Assay for OH-Pregnenolone (OHPREG), maximum tolerated concentration (MTC) filtered results only (AID 2283912; active means hit-call score of the fitted dose curve at least 0.9, where 1 is the maximum; inactive means score below 0.9). The conditions noted are these: actives raise or lower the signal. The method, boiled down: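 H295R cells prestimulated 48 h with 10 uM forskolin, then exposed 48 h to compound (0.1% DMSO). 17alpha-hydroxypregnenolone in medium measured by MTBE extraction and HPLC-MS/MS; bidirectional fit vs DMSO, concentrations not MTT/MTC-filtered.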

Assay [5] is described as follows: ATG_M_61_XSP2: Attagene TRANS-FACTORIAL Multi-Species (XSP2) HepG2 Assay for M61 Transcription Factor (Internal Marker) (AID 2283835; active means hit-call score of the fitted dose curve at least 0.9, where 1 is the maximum; inactive means score below 0.9;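 further: active means a rise in signal above the DMSO baseline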). The method in brief:
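HepG2 cells transiently transfected with multiple GAL4-UAS reporter units; reporter mRNA measured 24 h after dosing by RT-PCR, fluorescent labelling and capillary electrophoresis. Medium contained 3 nM 6-alpha-fluorotestosterone and 1.5 nM norgestrel; internal marker, DMSO baseline.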

The target in assay [6] is zebrafish Thyroid Hormone Receptor beta (TRb), thrb (gene 30607) (UniProt Q9PVE4). Nature of the assay: ATG_zfTRb_XSP2: Attagene TRANS-FACTORIAL Multi-Species (XSP1) HepG2 Assay for zebrafish Thyroid Hormone Receptor beta (TRb) (AID 2283836). The method, boiled down:
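HepG2 cells transiently transfected with chimeric zebrafish TRb-GAL4 reporter units, dosed 24 h with 3 nM 6-alpha-fluorotestosterone and 1.5 nM norgestrel present. Reporter mRNA quantified by RT-PCR and capillary electrophoresis; gain fitted against DMSO.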

Assay [7] deals with human Thyroid hormone Receptor alpha (TRa), THRA (gene 7067) (UniProt P10827). Nature of the assay: ATG_hTRa_XSP2: Attagene TRANS-FACTORIAL Multi-Species (XSP2) HepG2 Assay for human Thyroid hormone Receptor alpha (TRa) (AID 2283838). The method in brief:
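HepG2 cells were transiently transfected with GAL4-UAS reporter units for chimeric human TRa-Gal4 and dosed for 24 hours, with 3 nM 6-alpha-fluorotestosterone and 1.5 nM norgestrel present. Reporter mRNA was quantified by RT-PCR, FAM labelling and capillary electrophoresis, with gain of signal fitted versus DMSO.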

human Thyroid hormone Receptor alpha (TRa), THRA (gene 7067), sequence (P10827 whole entry, looked up, the tested form may be a part): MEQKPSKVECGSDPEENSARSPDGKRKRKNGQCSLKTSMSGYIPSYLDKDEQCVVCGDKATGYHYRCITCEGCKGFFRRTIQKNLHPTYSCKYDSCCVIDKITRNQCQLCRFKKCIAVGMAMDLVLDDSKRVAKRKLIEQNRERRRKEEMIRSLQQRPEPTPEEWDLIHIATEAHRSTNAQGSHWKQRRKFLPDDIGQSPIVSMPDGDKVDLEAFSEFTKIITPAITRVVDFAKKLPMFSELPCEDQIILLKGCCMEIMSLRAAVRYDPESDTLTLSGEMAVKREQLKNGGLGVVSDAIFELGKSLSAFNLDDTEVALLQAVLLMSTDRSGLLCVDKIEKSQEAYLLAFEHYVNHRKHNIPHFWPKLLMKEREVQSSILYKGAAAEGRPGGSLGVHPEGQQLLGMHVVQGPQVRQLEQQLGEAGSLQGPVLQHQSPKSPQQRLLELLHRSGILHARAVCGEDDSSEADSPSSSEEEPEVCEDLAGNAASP
zebrafish Thyroid Hormone Receptor beta (TRb), thrb (gene 30607), sequence (Q9PVE4 whole entry, looked up, the tested form may be a part): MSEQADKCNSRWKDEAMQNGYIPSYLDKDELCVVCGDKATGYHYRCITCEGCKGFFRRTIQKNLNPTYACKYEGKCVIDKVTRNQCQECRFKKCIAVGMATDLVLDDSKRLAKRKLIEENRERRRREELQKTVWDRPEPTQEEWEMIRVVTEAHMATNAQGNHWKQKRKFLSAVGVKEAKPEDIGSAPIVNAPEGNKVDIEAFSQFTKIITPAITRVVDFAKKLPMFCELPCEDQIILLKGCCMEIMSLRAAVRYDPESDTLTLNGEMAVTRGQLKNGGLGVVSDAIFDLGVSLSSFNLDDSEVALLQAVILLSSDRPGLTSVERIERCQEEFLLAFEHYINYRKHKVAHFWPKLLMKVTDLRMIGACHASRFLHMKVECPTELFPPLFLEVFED

Consider `O=S(=O)(Cl)C(F)(F)C(F)(F)C(F)(F)C(F)(F)C(F)(F)C(F)(F)C(F)(F)C(F)(F)F`, for which the half-maximal activity concentration (AC50) in assay [1] is 16.9 µM (active).
With `CCCCCCCCCCCCCC[P+](CCCC)(CCCC)CCCC`, the figures for the AC50 in assay [1] and in assay [2] were 9.92 µM (active) and 15.9 µM (active), respectively.
With `O=C1C=CC(=O)N1c1ccccc1`, the AC50 in assay [1] is 9.92 µM (active); in assay [2], 81.6 µM (active).
The matching figures for `CCN=c1cc2oc3cc(NCC)c(C)cc3c(-c3ccccc3C(=O)OCC)c-2cc1C`: 3.23 µM (active) and 30.8 µM (active).
Regarding `OCC(F)(F)C(F)(F)C(F)(F)C(F)(F)C(F)(F)C(F)(F)CO`, the result in assay [1] was inactive.
With `OCC(O)CC(F)(F)C(F)(F)C(F)(F)C(F)(F)C(F)(F)C(F)(F)C(F)(F)C(F)(F)F` (stereo not given), the result in assay [1] was inactive.
On to `CCCCCCCCCc1ccc(OCCO)cc1`, for which the AC50 in assay [1] was 7.03 µM (active); in assay [2] it was 24.3 µM (active).
Consider `CC(C)(C)c1cc(CCC(=O)NCCCCCCNC(=O)CCc2cc(C(C)(C)C)c(O)c(C(C)(C)C)c2)cc(C(C)(C)C)c1O`, for which the call in assay [3] and in assay [4] was inactive.
Take `FC(F)(F)C(F)(F)C(F)(F)C(F)(F)C(F)(F)C(F)(F)C(F)(F)CCI`: the AC50 in assay [1] is 3.31 µM (active).
With `Nc1c(Br)cc([N+](=O)[O-])cc1Br`, the result in assay [3] and in assay [4] was inactive.
For `CCCCCCCCCCCCC[N+](C)(C)Cc1ccccc1`, the AC50 in assay [1] is 11.2 µM (active). Besides, in assay [2], the result was inactive.
`OCCCC(F)(F)C(F)(F)C(F)(F)C(F)(F)C(F)(F)C(F)(F)C(F)(F)C(F)(F)F`: the outcome in assay [1] was inactive.
Regarding `NS(=O)(=O)C(F)(F)C(F)(F)C(F)(F)C(F)(F)C(F)(F)C(F)(F)F`, the outcome in assay [1] was inactive.
Consider `O=C(c1ccccc1)c1ccc(O)cc1O`, for which the molecule was classed as inactive in assay [5], in assay [6], in assay [7], in assay [1] and in assay [2].
